# Where “and” joins values, the source holds several entries; their conditions need not be identical. Identical values can stand only once. Inconclusive results are not listed. Unmarked numbers belong to inactive results. Calls of active or inactive are those of the source. The call rests on the fitted dose curve.
# How the values were obtained:
# [1] = target: Bile acid receptor (Homo sapiens) (UniProt Q96RI1); test: qHTS assay for small molecule agonists of farnesoid X receptor signaling (AID 588527); settings: HEK293T FXR-UAS-bla, beta-lactamase ratio, 16 h; activation: active compounds read high;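 further: series mostly up to about 77 µM; 0% = vehicle basal and 100% = reference agonist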
# Bile acid receptor (Homo sapiens), sequence (Q96RI1 whole entry, looked up): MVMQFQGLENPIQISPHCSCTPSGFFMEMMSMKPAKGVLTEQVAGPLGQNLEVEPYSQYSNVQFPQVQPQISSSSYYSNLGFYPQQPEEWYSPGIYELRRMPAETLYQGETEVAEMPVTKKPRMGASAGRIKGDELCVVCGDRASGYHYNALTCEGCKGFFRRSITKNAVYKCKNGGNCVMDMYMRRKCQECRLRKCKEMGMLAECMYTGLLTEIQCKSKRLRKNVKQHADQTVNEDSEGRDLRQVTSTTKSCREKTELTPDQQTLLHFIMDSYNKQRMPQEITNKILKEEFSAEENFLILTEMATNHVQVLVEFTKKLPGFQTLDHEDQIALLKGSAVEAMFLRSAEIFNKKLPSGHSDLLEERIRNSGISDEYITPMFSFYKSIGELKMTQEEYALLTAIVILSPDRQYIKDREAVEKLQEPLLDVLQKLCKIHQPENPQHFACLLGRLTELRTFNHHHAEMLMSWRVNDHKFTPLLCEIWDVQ
# Method in brief: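 Agonist-mode beta-lactamase reporter in GeneBLAzer FXR-UAS-bla HEK293T cells, titration up to 92 uM, 16 h exposure at 37 C, CCF4 fluorescence. Response scaled to DMSO (0%) and 100 uM chenodeoxycholic acid (100%), then Hill-fitted for EC50 and efficacy.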
# [2] = target: Peroxisome proliferator-activated receptor delta (Homo sapiens) (UniProt Q03181); test: qHTS assay for small molecule agonists of peroxisome proliferator-activated receptor delta signaling (AID 588534);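 further: 0% = DMSO basal wells and 100% = positive control agonist at 10 µM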
# Peroxisome proliferator-activated receptor delta (Homo sapiens), sequence (Q03181 whole entry, looked up): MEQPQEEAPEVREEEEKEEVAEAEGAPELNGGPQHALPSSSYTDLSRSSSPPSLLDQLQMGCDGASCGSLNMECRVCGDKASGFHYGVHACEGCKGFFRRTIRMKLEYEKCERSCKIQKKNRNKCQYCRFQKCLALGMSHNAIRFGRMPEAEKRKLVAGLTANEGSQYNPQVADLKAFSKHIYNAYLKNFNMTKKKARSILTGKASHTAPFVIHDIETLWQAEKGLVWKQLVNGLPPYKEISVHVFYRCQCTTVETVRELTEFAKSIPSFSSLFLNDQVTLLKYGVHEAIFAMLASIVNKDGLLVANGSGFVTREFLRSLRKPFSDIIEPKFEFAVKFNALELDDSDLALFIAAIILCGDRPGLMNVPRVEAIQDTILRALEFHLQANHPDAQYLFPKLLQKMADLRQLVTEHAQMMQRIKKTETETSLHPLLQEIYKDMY
# Method in brief: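 Agonist-mode beta-lactamase reporter readout (CCF4 dye, 2 h at RT) after 18 h at 37 °C exposure to a titration; Hill-equation fitting gave EC50 and maximal response.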
SMILES,activation [1],outcome [2]
C=CC(=O)OCCOCCOCCOCCOC(=O)C=C,26.3%,inactive
Cc1ccc(N=Nc2c(O)ccc3ccccc23)c([N+](=O)[O-])c1,-0.458%,inactive
CC(=O)c1cccc([N+](=O)[O-])c1,-1.11%,inactive
O=c1n(CCO)c(=O)n(CCO)c(=O)n1CCO,0.713%,inactive
Cc1cccc([N+](=O)[O-])c1C(=O)O,-1.22%,inactive
CC(C)=CCl,-3.14%,inactive
CCC(C)=O,-0.657%,inactive
CCCCC(CC)COP(=O)(O)OCC(CC)CCCC (stereo not given),-0.5%,inactive
NC(=O)/N=N/C(N)=O,-1.16%,inactive
CC1=CC(=O)CC(C)(C)C1(O)/C=C/C(C)=C\C(=O)O (stereo not given),-3.19%,inactive
C[Si](Cl)(Cl)c1ccccc1,0.0023%,inactive
CC1(C)CC(NCCCCCCNC2CC(C)(C)NC(C)(C)C2)CC(C)(C)N1,5.33%,inactive
NCCCCCCCCCCC(=O)O,1.65%,inactive
CCOC(=O)NCCOc1ccc(Oc2ccccc2)cc1,2.99%,inactive
O=Cc1cccc(Br)c1,-4.69%,inactive
CC(=C/C=C/C(C)=C/C=C/C=C(C)/C=C/C=C(C)/C=C/C(=O)O)/C=C/C(=O)O,-1.08%,inactive
C[Si](C)(C)Cl,1.08%,inactive
Cc1cc(C(C)(C)CC(C)(C)C)ccc1OCCOCC[N+](C)(C)Cc1ccccc1,-0.746%,inactive
C(=C/c1ccccc1)/c1ccccc1,-2.54%,inactive
C=C(C)C(=O)OCCCCCCCCCC,-1.22%,inactive

SMILES,activation [1],outcome [2]
CC(C)(c1cc(Br)c(O)c(Br)c1)c1cc(Br)c(O)c(Br)c1,3.15% and 6.79% and 4.84%,inactive
Cc1cc(C)cc(N)c1,-1.69%,inactive
CCCCCCCCC1CO1 (stereo not given),0.755%,inactive
CCCCCCC(O)CCCCCCCCCCC(=O)O (stereo not given),3.12%,inactive
C=CC(=O)OCCCCCCOC(=O)C=C,-0.189%,inactive
OCC(CO)(CBr)CBr,-0.248%,inactive
Nc1ccccc1[N+](=O)[O-],-3.44%,inactive
CCCCCCCCCCCC[N+](C)(C)[O-],8.79%,inactive
NC(=O)Cc1cccc2ccccc12,0.544%,inactive
CCC(=O)/C=C/C1C(C)=CCCC1(C)C (stereo not given),-0.845%,inactive
C1COC1,-2.57%,inactive
CN(C)CCOCCN(C)C,-0.638%,inactive
CCC(O)C(C)(C)C (stereo not given),0.367%,inactive
Nc1ncnc2c1ncn2[C@H]1CC[C@@H](CO)O1,0.029% and -3.36%,inactive
O=C1CCC(=O)O1,-2.49%,inactive
CCCCCCCCCCCCCCCCCCN,1.62%,inactive
O=C1OC(=O)c2c(Cl)c(Cl)c(Cl)c(Cl)c21,-0.745% and 3.66%,inactive
CCOc1ccc(NC(=O)OC(C)C)cc1OCC,-1.45%,inactive
CC(C)CCOC(=O)/C=C/c1ccccc1,-2.58%,inactive
CO/N=C1\C[C@]2(C[C@@H]3C[C@@H](C/C=C(\C)C[C@@H](C)/C=C/C=C4\CO[C@@H]5[C@H](O)C(C)=C[C@@H](C(=O)O3)[C@]45O)O2)O[C@H](/C(C)=C/C(C)C)[C@H]1C,6.07%,inactive

SMILES,activation [1],outcome [2]
Cc1cccc2ccccc12,-0.539%,inactive
OC1CCC(C2CCCCC2)CC1 (stereo not given),0.637%,inactive
O=S(=O)(O)c1ccc(N=Nc2c(O)ccc3cc(S(=O)(=O)O)ccc23)cc1,-1.3%,inactive
C[Si](C)(C)O[Si](C)(C)C,-0.871%,inactive
Cc1ccc(C)c(O)c1,2.07%,inactive
CC(=O)Nc1ccc(N)cc1,1.67%,inactive
C1CCOC1,-4.53%,inactive
C[C@]12CCC(=O)C=C1CC[C@@H]1[C@@H]2[C@@H](O)C[C@]2(C=O)[C@@H](C(=O)CO)CC[C@@H]12,1.4%,inactive
Cc1cc(C)cc([N+](=O)[O-])c1,-0.797%,inactive
CCNc1nc(NC(C)CC)nc(OC)n1 (stereo not given),-1.27%,inactive
COC(=O)c1c(Cl)nn(C)c1S(=O)(=O)NC(=O)Nc1nc(OC)cc(OC)n1,3.79%,inactive
COC(=O)c1ccccc1S(=O)(=O)NC(=O)Nc1nc(OC(F)F)cc(OC(F)F)n1,2.12%,inactive
CCO[Si](CCCN)(OCC)OCC,-1.61% and 1.5%,inactive
O=C(O)c1ccc(CO)o1,0.258%,inactive
CC(C=O)Cc1ccc(C(C)(C)C)cc1 (stereo not given),0.434% and 1.86%,inactive
CCCC(C)CO (stereo not given),1.08%,inactive
CCCCCCCCCCCCO,-2.63%,inactive
C=C(C)C(=O)OCC(CC)(COC(=O)C(=C)C)COC(=O)C(=C)C,-1.88%,inactive
O=C(O)c1ccc(O)cc1O,1.07% and -1.82%,inactive
CC1COCc2cc3c(cc21)C(C)(C)C(C)C3(C)C (stereo not given),0.585%,inactive

# Reference: PubChem BioAssay (NCATS)
